Compounds with a hit are over-represented: about 2.8% of the library has one in this group of screens.
ATXN2 expr inh – ATXN2 expression inhibition. HEK-293 ATXN2-luciferase reporter, luminescence, 24 h. Potency, µM (top dose mostly 57 µM), for inactives: at the top dose activity change, negative = inhibition, usual class: inhibitors. 0.72% of 360,000 active. AID 1745845; also: % is scaled to controls: 0 for no effect and ±100 for the full control effect; nearly all actives have a fitted effect of over 55% in size
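qHTS (up to 57 uM final) was run with 24 h compound exposure of reporter cells at 37 °C. Each well was multiplexed: SteadyGlo luminescence measured ATXN2-luciferase expression after a fluorogenic Gly-Phe-AFC viability readout (25 uM final).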
HTT cytoprotect – cytoprotection in Huntington HTT-Q103 PC12 cell model. Potency, µM (top dose mostly 56.4 µM), for inactives: cytoprotection (ATP increase), actives largely listed as activators. PC12 HTT-Q103 induced, cytoprotection, ATP luminescence, 40 h. AID 1471. 0.14% of 230,000 active; also: % of control where 0% means no effect; nearly all actives have a fitted effect of over 45% in size
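Compounds added alongside 100 nM tebufenozide, which induces toxic Q103 huntingtin exon 1-GFP in stable PC12 cells; surviving cells quantified by luminescent ATP measurement. Medium: phenol red-free DMEM, 5% equine and 5% calf serum.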
HttQ103 aggreg – mutant huntingtin aggregation inhibition. PC12 HttQ103-GFP aggregates, Acumen cytometry, 40 h. Potency, µM (top dose mostly 46.1 µM), inactives show at the top dose activity change, negative = inhibition, usual class: inhibitors. 1.1% of 220,000 active. AID 1688; also: % is scaled to controls: 0 for no effect and ±100 for the full control effect; nearly all actives have a fitted effect of over 60% in size
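Huntingtin Q103 exon 1–GFP aggregates in induced PC12 cells (100 nM tebufenozide) were quantified by cytometry from lysates, with compounds dosed in titration.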
TGFb SMAD3 inh – TGF-b pathway inhibition. HepG2 CAGA-GFP TGF-b/SMAD3 reporter, GFP fluorescence, 18 h; TGF-beta stimulated, 500 pg/mL final. Potency, µM (titrated, usually from 46.1 µM), without a hit: at the highest dose activity, negative = inhibition, hits mostly inhibitors. 1.2% of 410,000 active. AID 588855; also: % is scaled to controls: 0 for no effect and ±100 for the full control effect; nearly all actives have a fitted effect of over 65% in size
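GFP signal (ex488/em500-530) from TGF-beta-stimulated HEPG2 CAGA-GFP cells, 500 pg/mL final, 18 h at 37 degrees C in DMEM plus 1% FBS, normalized to unstimulated and DMSO-stimulated controls.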
ATXN viability – reduces viability in counter-screen for ATXN expression inhibitors; AID 651635; Potency, µM (top dose mostly 56.7 µM), actives largely listed as cytotoxic; S2 cells (HEK-293 line with an ATXN2-luciferase reporter) viability, CellTiter-Fluor protease fluorescence, 24 h; 0.49% of 400,000 active; also: nearly all actives have a fitted effect of over 40% in size
HepG2 tox – kills HepG2 cells in TGF-b inhibitor counter-screen | HepG2 CAGA-GFP viability, ATP luminescence, 18 h | Potency, µM (top dose mostly 46.1 µM), for inactives: top-dose activity change, negative = cytotoxicity, hits mostly cytotoxic | 0.76% of 410,000 active
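CellTiter-Glo luminescence gave cytotoxicity after 18 hours at 37 degrees C. The cells were HepG2 CAGA-GFP in 1% FBS DMEM, stimulated with 500 pg/mL TGF-beta after compound addition. %Activity was normalised to no-cell wells (complete cell-killing) and DMSO (no toxicity), and curves were fitted and classified.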
* marks the source's active call; other numbers are inactive results; i = inactive; ? = inconclusive; · = not tested or not shown; [ ] = another dose, or the depositor's remark. Calls follow the shape of the dose curve; as a rule, active = well fitted curve in the direction sought with a large enough effect; inconclusive = small, poorly fitted or top-dose-only effect, or another doubt; inactive = no such curve, though single readings can be large; an effect the other way counts as inactive or inconclusive. Potency is read from the fitted curve at half-maximal effect.

SMILES	ATXN2 expr inh	HTT cytoprotect	HttQ103 aggreg	TGFb SMAD3 inh	ATXN viability	HepG2 tox
N/C(=N\S(=O)(=O)c1cc(C(F)(F)F)cc(C(F)(F)F)c1)c1ccncc1	-8%	·	·	5%	i	-29%
COc1ccc(C(=O)NC(Nc2ccc(C)cc2)C(Cl)(Cl)Cl)cc1 (stereo unspecified)	-20%	14%[10 µM]	-29%	11µM*	i	-6%
CC(C(=O)c1ccccc1)[n+]1ccc(Cl)c2ccc(Cl)cc21 (stereo unspecified)	·	·	·	-6%	·	-8%
COc1cccc(COCCN2CCN(S(=O)(=O)c3ccccc3)CCC2=O)c1	·	·	·	0%	·	0%
CN(NS(=O)(=O)c1ccc(Cl)cc1)c1nc(C(F)(F)F)nc2ccccc12	-5%	-56%	10µM*	2%	i	-19%
Cc1ccc(-n2c(C)cc(C(=O)COC(=O)c3c(C)noc3C)c2C)cc1	27%	-49%	10µM*	0%	i	8%
Cc1nn(C)cc1CNc1nc(C)c(-c2ccn(CC3COc4ccccc4O3)n2)s1 (stereo unspecified)	·	·	·	·	i	·
COc1cc(/C=N/NC(=O)/C(=C/c2ccccc2)CCO)ccc1O	3%	28%[1.9 µM]	2%	-4%	?	16%
COC(=O)[C@H](CCSC)NC(=O)C/C=C\[C@@H](C)[C@@H](CO)OC	·	0%[10 µM]	·	·	·	·
O=C(ONc1ccc(N=NC(=O)c2ccccc2O)cc1)c1ccccc1	-17%	14%[10 µM]	?	-11%	1.3µM*	-24%
CN(C)CCN1CCN(c2cccc(Cl)c2)C1=O	17%	·	·	·	i	·
CCC(CC)C1C(C#N)=C(N)Oc2n[nH]c(C)c21 (stereo unspecified)	-19%	-21%	-12%	9%	i	-60%
CC(OC(=O)c1ccccc1OCCOc1ccccc1)C(=O)Nc1ccc(Br)cc1 (stereo unspecified)	·	·	·	4%	·	-26%
COc1ccc(CNC(=O)c2c(N)n(CCCN3CCOCC3)c3nc4ccccc4nc23)cc1	?	-80%	-33%	11µM*	i	-115%
COC/C=C/C1=CC2=CC(=O)C(C)(OC(=O)c3cnc4ccccc4n3)C(=O)C2=CN1Cc1ccccc1 (stereo unspecified)	?	-8%[10 µM]	-14%[9.22 µM]	11µM*	·	-17%
Cc1oc(-c2cccc(Cl)c2)nc1CS(=O)(=O)CC(=O)NC(C)CCc1ccccc1 (stereo unspecified)	?	·	·	10µM*	?	-34%
CCN1CCN(S(=O)(=O)c2ccc(Cl)c(C(=O)Nc3ccc(OC(F)F)cc3)c2)CC1	-5%	·	·	-22%	i	8.9µM*
Cc1onc(-c2ccccc2Cl)c1C(=O)Nc1nnc(-c2ccc(Br)cc2)s1	-8%	-5%[10 µM]	?	?	i	-30%
Cc1ccc(F)cc1NC(=O)CCNC(=O)c1ccc([N+](=O)[O-])cc1	-1%	·	·	-3%	i	7%
Oc1cccc(C(Nc2nccs2)c2ccc3cccnc3c2O)c1 (stereo unspecified)	?	-106%	?	14µM*	i	-26%
O=C1C(=O)c2cccnc2-c2ncccc21	0.5µM*	·	·	1.4µM*	0.4µM*	2µM*
N#C/C(=N\Nc1ccc(S(=O)(=O)N2CCCCCC2)cc1)C(N)=S	-13%	·	·	?	i	-32%
CCCOc1cc(C)c(S(=O)(=O)n2ccc(C)n2)cc1C	-4%	-17%	13µM*	?	i	-7%
CCCN1C(=O)c2ccccc2NC1c1ccc(OC)c(COc2ccc([N+](=O)[O-])c(C)c2)c1 (stereo unspecified)	·	·	·	17%	·	-5%
O=C(Nc1cccc(C(F)(F)F)c1)c1ccc(F)c(S(=O)(=O)N2CCc3ccccc3C2)c1	·	·	·	11µM*	·	-33%
COc1cc(C2(c3ccc(O)c(OC)c3)C(=O)Nc3c(Br)cc(Br)cc32)ccc1O	·	·	·	25µM*	?	-95%
